46 sequences from the supplement of paper PMC11417369 can be followed below.

± gives the standard deviation of the averaged measurements. In all, about 25,000 sequences were measured (“ln(normalized median fluorescence intensity)”: median about 8.9, highest 2% from about 10 on). This excerpt belongs to a sample that is enriched for the highest values.

This experiment concerns PfAP2-LT AP2 domain (GST-tagged). Nature of the experiment: gcPBM binding intensity (ln(normalized median fluorescence intensity)); higher = stronger DNA binding. The method in brief: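 GST-fused DNA-binding domains of P. falciparum, expressed in E. coli, were applied at about 25 μg on average for 1 h to an Agilent 4 × 180k array of primer-extended double-stranded 36-bp intergenic genomic probes and negative controls. Binding intensity is the highest Masliner-normalised natural-log median intensity across replicate spots of either probe orientation, measured with Alexa488 anti-GST antibody and a 488 nm scan.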
Turning to “CTTCATAAAAATTGCACACATATAATAATGTACATA [CACACA_site2212]”, the “gcPBM binding intensity (ln)” value was found to be 8.96 ± 0.36. For “GCTATAAATACAGACGCACACATATACATACATATA [CACACA_site3329]”, the “gcPBM binding intensity (ln)” value came to 9.42 ± 0.33. On to “ATACATCAAGGACACACACACACACCCACACCCACA [CACACA_site8013]”, for which the “gcPBM binding intensity (ln)” value came out at 10.4 ± 0.27. For “GGACAACAAACAAACACACACAAAAAAAAAATAAAA [CACACA_site3791]” the value was 9.6 ± 0.71.

For the sequence “AAAATACATGGACACACACACACACCGATATATATA [CACACA_site5885]”, the “gcPBM binding intensity (ln)” value amounted to 10.4 ± 0.21. For “GTATAATATGAACACACACACACACGCAAAAAAAAA [CACACA_site7036]” the value was 10.19 ± 0.064. For “AAAAAAAAAAAACACACACACACACCGAAATATATA [CACACA_site4261]”, the “gcPBM binding intensity (ln)” value turned out to be 9.99 ± 0.33.

Take “GAAAAGCATAGATGCACACATATATATATATATATA [CACACA_site2169]”: the “gcPBM binding intensity (ln)” value turned out to be 10.18 ± 0.014.

Turning to “TATATATATATATATACACACACACTAATAAAAAAA [CACACA_site8426]”, the “gcPBM binding intensity (ln)” value turned out to be 9.65 ± 0.057.

Turning to “ATAAAAAAAAGACACACACACATATATATATATATA [CACACA_site3073]”, the “gcPBM binding intensity (ln)” value came out at 10.2 ± 0.18. Regarding “TAATAAAGTGAATAATGTACATTTTATTTATTATAT [XGTACX_site6614]”, the “gcPBM binding intensity (ln)” value was found to be 8.62 ± 0.45. For TTATGAATACTTCAAGTGCATTTATTTTATATGACA the value was 8.63 ± 0.48; for “ATAATTTTCCATATTTGTACATATTTTTTTCCCTTG [XGTACX_site8146]”, 8.92 ± 0.59. The value for “TACAAATATATATGCACACACATATCTGTATATGTG [CACACA_site5663]” was 9.58 ± 0.26; that for “CATTATAAGAGACACACACACATATATAAATATGTA [CACACA_site6621]” was 9.63 ± 0.38.

For “CAAAGGGAAATTAACACACACATATTTATATTTATA [CACACA_site7202]”, the “gcPBM binding intensity (ln)” value worked out at 9.2 ± 0.47. The value for “CATATACATACACATACACACATACACCCATACACA [CACACA_site8514]” was 9.68 ± 0.29; that for “AAACATATATTAAGCACACACAAACAAAAAAACAAA [CACACA_site2549]” was 9.59 ± 0.61.

Turning to “TATGCTACATTATATGTACACACATATACATATATA [CACACA_site8199]”, the “gcPBM binding intensity (ln)” value came out at 9.11 ± 0.42. Regarding “GTTTTGTACATATTCTCACACATATAAAAATACCCA [CACACA_site4446]”, the “gcPBM binding intensity (ln)” value stood at 8.77 ± 0.42. The value for “TATGCACCCAGACACACACACACAACTAAAAAATAA [CACACA_site2567]” was 9.8 ± 0.35. For “AAAAAATTATTAATTTGTACATAAATAACCAAAAAA [XGTACX_site2488]” the value was 8.49 ± 0.52; for “AAAAAAAAAAAACACACACACACACTAGTACATACA [CACACA_site4551]”, 10.2 ± 0.3.

As to “ACATGTAATATAATGTGTACATATACAAAGGTATAT [XGTACX_site4145]”, the “gcPBM binding intensity (ln)” value was 9.34 ± 0.59. As to “TATACGCAGAAACACACACACATACACCCACATACA [CACACA_site1723]”, the “gcPBM binding intensity (ln)” value was determined as 10 ± 0.26. For “AAAAAAAAAAGACACACACACATATAAATATAAATA [CACACA_site6899]” the value was 9.81 ± 0.26; for “AAGATATGTACTAATACACACACATATATATATATA [CACACA_site8249]”, 9.86 ± 0.14; for “TACACAAGCAGACACACACACATATATATATATATA [CACACA_site1270]”, 10.42 ± 0.071. For the sequence “CACCCCCACAGACACACACACACACCCATATATATA [CACACA_site364]”, the “gcPBM binding intensity (ln)” value came to 10.45 ± 0.042. Take “CAAAAGAAGGTAAACACACACACACCCATACAAAAA [CACACA_site3765]”: the “gcPBM binding intensity (ln)” value came out at 10.1 ± 0.43.

As to “TAAAAAGGAAAACACACACACACATATATATATATA [CACACA_site3588]”, the “gcPBM binding intensity (ln)” value was found to be 10.2 ± 0.26. The value for “ACATATATTATTATATGTACATATATTAATTATATA [XGTACX_site3400]” was 8.66 ± 0.28; that for “CATACACCCGGACACACACACACACCCATATATAAT [CACACA_site4494]” was 10 ± 0.35. For “AATTAACAAAAACACACACACACACCGACAAAAAAA [CACACA_site4444]” the value was 10.1 ± 0.23; for “ATGTAATATTTACAACGTACAAATTATAAACATATT [XGTACX_site603]”, 8.88 ± 0.35. Consider “TATATACACCCACATACACACAAATAAAAAAACACC [CACACA_site3414]”, for which the “gcPBM binding intensity (ln)” value is 9.64 ± 0.31.

“TACACATACAGACATACACACATACCCATATACTCA [CACACA_site5037]”: the “gcPBM binding intensity (ln)” value was determined as 9.6 ± 0.41.

“TATAATATTCTATATGCATGTACACCATTCTTTATT [TGCATGCA_site688]”: the “gcPBM binding intensity (ln)” value came to 9.15 ± 0.45.

In the case of “AAAAAAAATATATATGCACACACAAAAAAACAAATT [CACACA_site8349]”, the “gcPBM binding intensity (ln)” value was 9.48 ± 0.37. With “GCATCGATCAAACATACACACATGGTTAATAAAAAT [CACACA_site8651]”, the “gcPBM binding intensity (ln)” value stood at 9.24 ± 0.47. The value for “AATACATATAAAAGTACACACACACCCATATATATA [CACACA_site8220]” was 9.97 ± 0.13; that for “ATGTTGTACAGACACACACACAAAAAAAAAATAAAA [CACACA_site7184]” was 9.46 ± 0.56; that for “ATGTAGACTGAAACCACACACACATATATATATATA [CACACA_site606]” was 10.2 ± 0.2. The value for “TTAAACTTGAAACACACACACACACCCATATAAAAA [CACACA_site758]” was 10.1 ± 0.064. The value for “TATATACATAGACACCCACACACAAAAAAAAAAAAA [CACACA_site8186]” was 9.43 ± 0.42. With “ACAAAATAAAGACACACACACAAACACAAAAAAATA [CACACA_site7568]”, the “gcPBM binding intensity (ln)” value was determined as 10.1 ± 0.38.
